{"source": "PubChem BioAssay (NCATS)", "note": "Results filed as inconclusive are left out. Entries that show only a call come without a potency. Unmarked numbers belong to inactive results. Calls of active or inactive are those of the source. Calls come from the whole dose curve; as a rule, active = well fitted curve in the direction sought with a large enough effect; inconclusive = small, poorly fitted or top-dose-only effect, or another doubt; inactive = no such curve, though single readings can be large; an effect the other way counts as inactive or inconclusive. Throughout, for potency: potency is the fitted concentration of half-maximal effect.", "data": [{"test": "qHTS of pediatric cancer cell lines to identify multiple opportunities for drug repurposing: Primary screen for NB1643 cells (AID 1347099); note: nearly all actives have a fitted effect of over 50% in size", "settings": "NB1643 neuroblastoma viability, CellTiter-Glo luminescence, 48 h; series mostly up to 46 µM", "summary_of_the_method": "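Plated cells (500-1,000 per well, growth media) were allowed to settle for 5 hours, treated with compound dilutions for 48 hours, then lysed with CellTiter-Glo for 15 min at room temperature before luminescence reading.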", "values": [{"smiles": "CCC(C(=O)OCCOCCN(CC)CC)c1ccccc1", "note": "(stereo not given)", "Potency": "inactive"}, {"smiles": "CC(CNC1CCCCC1)OC(=O)c1ccccc1", "note": "(stereo not given)", "Potency": "inactive"}, {"smiles": "CCCCCCCCCCC[C@@H](C[C@@H]1OC(=O)[C@H]1CCCCCC)OC(=O)[C@H](CC(C)C)NC=O", "Potency": "inactive"}, {"smiles": "CNCCc1ccccn1", "Potency": "inactive"}, {"smiles": "C#C[C@]1(O)CC[C@H]2[C@@H]3CCC4=CC(=O)CC[C@@H]4[C@H]3CC[C@@]21CC", "Potency": "inactive"}, {"smiles": "CCN[C@@H]1C[C@H](N)[C@@H](OC2OC(CN)=CCC2N)[C@H](O)[C@H]1O[C@H]1OC[C@](C)(O)[C@H](NC)[C@H]1O", "note": "(stereo not given in full)", "activity change, negative = cytotoxic": "4.64% [at 0.597 µM]"}, {"smiles": "O=[N+]([O-])c1cccc(S(=O)(=O)NCCNS(=O)(=O)c2cccc([N+](=O)[O-])c2)c1", "Potency": "inactive"}, {"smiles": "C#C[C@]1(O)CC[C@H]2[C@@H]3CCC4=Cc5oncc5C[C@]4(C)[C@H]3CC[C@@]21C", "Potency": "inactive"}, {"smiles": "O=C1C(=O)c2ccccc2C(O)=C1C1CCC(c2ccc(Cl)cc2)CC1", "note": "(stereo not given)", "Potency": "inactive"}, {"smiles": "CCc1ccc(C(=O)C(C)CN2CCCCC2)cc1", "note": "(stereo not given)", "Potency": "inactive"}, {"smiles": "COc1cc(C(=O)NCc2ccc(OCCN(C)C)cc2)cc(OC)c1OC", "Potency": "inactive"}, {"smiles": "CCOC(=O)c1ccc(N)cc1", "Potency": "inactive"}, {"smiles": "NC(=O)c1ccccc1O", "Potency": "inactive"}, {"smiles": "CCCCCCCCCCCCSCCOCCO", "Potency": "inactive"}, {"smiles": "C[C@H]1[C@H]2CC[C@H]3[C@@H]4CC=C5C[C@@H](N(C)C)CC[C@]5(C)[C@H]4CC[C@]23CN1C", "Potency": "inactive"}, {"smiles": "CCCCC(CC)CN1CN(CC(CC)CCCC)CC(C)(N)C1", "note": "(stereo not given)", "Potency": "inactive"}, {"smiles": "CCC1Nc2cc(Cl)c(S(N)(=O)=O)cc2S(=O)(=O)N1", "note": "(stereo not given)", "Potency": "inactive"}, {"smiles": "O=C(CCN1CCN2CCCC2C1)N1c2ccccc2Sc2ccc(Cl)cc21", "note": "(stereo not given)", "Potency": "inactive"}, {"smiles": "OC[C@H]1O[C@@H](Oc2ccc(O)cc2)[C@H](O)[C@@H](O)[C@@H]1O", "Potency": "inactive"}]}, {"test": "qHTS of pediatric cancer cell lines to identify multiple opportunities for drug repurposing: Primary screen for LAN-5 cells (AID 1347100); note: potency is the fitted concentration of half-maximal effect", "settings": "LAN-5 neuroblastoma viability, CellTiter-Glo luminescence, 48 h; series mostly up to 46 µM", "summary_of_the_method": "(§1)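 Cells (500-1,000/well) rested 5 h, then received compounds for 48 h; metabolically active cells were measured by CellTiter-Glo luminescence. Final concentrations spanned up to 46 µM (MIPE, 11-point) or 0.59 nM-46 µM (NPC, 8-point) in primary screens, 11-point in follow-ups.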", "values": [{"smiles": "CCC(C(=O)OCCOCCN(CC)CC)c1ccccc1", "note": "(stereo not given)", "Potency": "inactive"}, {"smiles": "c1ccc(-c2nc[nH]c2-c2ccccc2)cc1", "Potency": "inactive"}, {"smiles": "CC(CNC1CCCCC1)OC(=O)c1ccccc1", "note": "(stereo not given)", "Potency": "inactive"}, {"smiles": "CCN[C@@H]1C[C@H](N)[C@@H](OC2OC(CN)=CCC2N)[C@H](O)[C@H]1O[C@H]1OC[C@](C)(O)[C@H](NC)[C@H]1O", "note": "(stereo not given in full)", "activity change, negative = cytotoxic": "-0.753% [at 0.597 µM]"}, {"smiles": "O=[N+]([O-])c1cccc(S(=O)(=O)NCCNS(=O)(=O)c2cccc([N+](=O)[O-])c2)c1", "Potency": "inactive"}, {"smiles": "COc1cc([C@H]2Oc3cc([C@H]4Oc5cc(O)cc(O)c5C(=O)[C@@H]4O)ccc3O[C@@H]2CO)ccc1O", "Potency": "inactive"}, {"smiles": "CCc1oc2ccccc2c1C(=O)c1cc(I)c(O)c(I)c1", "Potency": "inactive"}, {"smiles": "CN(Cc1ccc(C(C)(C)C)cc1)Cc1cccc2ccccc12", "Potency": "inactive"}, {"smiles": "O=C1C(=O)c2ccccc2C(O)=C1C1CCC(c2ccc(Cl)cc2)CC1", "note": "(stereo not given)", "Potency": "inactive"}, {"smiles": "CCc1ccc(C(=O)C(C)CN2CCCCC2)cc1", "note": "(stereo not given)", "Potency": "inactive"}, {"smiles": "COc1cc(C(=O)NCc2ccc(OCCN(C)C)cc2)cc(OC)c1OC", "Potency": "inactive"}, {"smiles": "CC(=O)NCCCCCC(=O)O", "Potency": "inactive"}, {"smiles": "CN1CCN(CCC(=O)N2c3ccccc3Sc3ccc(C(F)(F)F)cc32)CC1", "Potency": "26.6 µM (active)"}, {"smiles": "CCOC(=O)Nc1ccc2c(c1)N(C(=O)CCN1CCOCC1)c1ccccc1S2", "Potency": "inactive"}, {"smiles": "CCCCN1C[C@H](O)[C@@H](O)[C@H](O)[C@H]1CO", "Potency": "inactive"}, {"smiles": "C[C@H]1[C@H]2CC[C@H]3[C@@H]4CC=C5C[C@@H](N(C)C)CC[C@]5(C)[C@H]4CC[C@]23CN1C", "Potency": "inactive"}, {"smiles": "CCC1Nc2cc(Cl)c(S(N)(=O)=O)cc2S(=O)(=O)N1", "note": "(stereo not given)", "Potency": "inactive"}, {"smiles": "CCc1oc2ccccc2c1C(=O)c1cc(Br)c(O)c(Br)c1", "Potency": "inactive"}, {"smiles": "O=C(CCN1CCN2CCCC2C1)N1c2ccccc2Sc2ccc(Cl)cc21", "note": "(stereo not given)", "Potency": "inactive"}, {"smiles": "CCN(CC)CCOC(=O)C(Cc1cccc2ccccc12)CC1CCCO1", "note": "(stereo not given)", "Potency": "inactive"}, {"smiles": "OC[C@H]1O[C@@H](Oc2ccc(O)cc2)[C@H](O)[C@@H](O)[C@@H]1O", "Potency": "inactive"}]}, {"test": "qHTS of pediatric cancer cell lines to identify multiple opportunities for drug repurposing: Primary screen for BT-12 cells (AID 1347101)", "settings": "BT-12 viability, CellTiter-Glo luminescence, 48 h; series mostly up to 57.3 µM", "summary_of_the_method": "as §1", "values": [{"smiles": "CCC(C(=O)OCCOCCN(CC)CC)c1ccccc1", "note": "(stereo not given)", "Potency": "inactive"}, {"smiles": "c1ccc(-c2nc[nH]c2-c2ccccc2)cc1", "Potency": "inactive"}, {"smiles": "CC(CNC1CCCCC1)OC(=O)c1ccccc1", "note": "(stereo not given)", "Potency": "inactive"}, {"smiles": "CCCCCCCCCCC[C@@H](C[C@@H]1OC(=O)[C@H]1CCCCCC)OC(=O)[C@H](CC(C)C)NC=O", "Potency": "inactive"}, {"smiles": "CNCCc1ccccn1", "Potency": "inactive"}, {"smiles": "C#C[C@]1(O)CC[C@H]2[C@@H]3CCC4=CC(=O)CC[C@@H]4[C@H]3CC[C@@]21CC", "Potency": "inactive"}, {"smiles": "CCN[C@@H]1C[C@H](N)[C@@H](OC2OC(CN)=CCC2N)[C@H](O)[C@H]1O[C@H]1OC[C@](C)(O)[C@H](NC)[C@H]1O", "note": "(stereo not given in full)", "activity change, negative = cytotoxic": "7.6% [at 0.745 µM]"}, {"smiles": "O=[N+]([O-])c1cccc(S(=O)(=O)NCCNS(=O)(=O)c2cccc([N+](=O)[O-])c2)c1", "Potency": "inactive"}, {"smiles": "COc1cc([C@H]2Oc3cc([C@H]4Oc5cc(O)cc(O)c5C(=O)[C@@H]4O)ccc3O[C@@H]2CO)ccc1O", "Potency": "inactive"}, {"smiles": "CCc1oc2ccccc2c1C(=O)c1cc(I)c(O)c(I)c1", "Potency": "inactive"}, {"smiles": "CN(Cc1ccc(C(C)(C)C)cc1)Cc1cccc2ccccc12", "Potency": "inactive"}, {"smiles": "O=C1C(=O)c2ccccc2C(O)=C1C1CCC(c2ccc(Cl)cc2)CC1", "note": "(stereo not given)", "Potency": "inactive"}, {"smiles": "CCc1ccc(C(=O)C(C)CN2CCCCC2)cc1", "note": "(stereo not given)", "Potency": "inactive"}, {"smiles": "COc1cc(C(=O)NCc2ccc(OCCN(C)C)cc2)cc(OC)c1OC", "Potency": "inactive"}, {"smiles": "CC(=O)NCCCCCC(=O)O", "Potency": "inactive"}, {"smiles": "CCOC(=O)Nc1ccc2c(c1)N(C(=O)CCN1CCOCC1)c1ccccc1S2", "Potency": "inactive"}, {"smiles": "CCOC(=O)c1ccc(N)cc1", "Potency": "inactive"}, {"smiles": "NC(=O)c1ccccc1O", "Potency": "inactive"}, {"smiles": "CC(=O)Nc1ccc(S(=O)(=O)Nc2ccc([N+](=O)[O-])cc2)cc1", "Potency": "inactive"}, {"smiles": "CCCCN1C[C@H](O)[C@@H](O)[C@H](O)[C@H]1CO", "Potency": "inactive"}, {"smiles": "CCCCCCCCCCCCSCCOCCO", "Potency": "inactive"}, {"smiles": "C[C@H]1[C@H]2CC[C@H]3[C@@H]4CC=C5C[C@@H](N(C)C)CC[C@]5(C)[C@H]4CC[C@]23CN1C", "Potency": "inactive"}, {"smiles": "CCC1Nc2cc(Cl)c(S(N)(=O)=O)cc2S(=O)(=O)N1", "note": "(stereo not given)", "Potency": "inactive"}, {"smiles": "CCc1oc2ccccc2c1C(=O)c1cc(Br)c(O)c(Br)c1", "Potency": "inactive"}, {"smiles": "CCNC(=O)NCc1cccc(Cl)c1", "Potency": "inactive"}, {"smiles": "O=C(N/N=C/c1ccc([N+](=O)[O-])o1)c1ccc(O)cc1", "Potency": "13.8 µM (active)"}, {"smiles": "O=C(CCN1CCN2CCCC2C1)N1c2ccccc2Sc2ccc(Cl)cc21", "note": "(stereo not given)", "Potency": "inactive"}, {"smiles": "CCN(CC)CCOC(=O)C(Cc1cccc2ccccc12)CC1CCCO1", "note": "(stereo not given)", "Potency": "inactive"}, {"smiles": "CCCCCCCCCCCCOCCOCCOCCOCCOCCOCCOCCOCCOCCO", "Potency": "6.92 µM (active)"}, {"smiles": "OC[C@H]1O[C@@H](Oc2ccc(O)cc2)[C@H](O)[C@@H](O)[C@@H]1O", "Potency": "inactive"}]}]}
